Screening data as filed in PubChem BioAssay.
An excerpt weighted towards active compounds, which were near 8.8% of everything screened.
IL1B secr inh: qHTS for Inhibitors of Inflammasome Signaling: IL-1-beta AlphaLISA Primary Screen. THP-1 LPS/ATP IL-1B secretion, AlphaLISA, 16 h; active compounds read low. activity change, % at 57.5 µM. 4.7% of 360,000 active. AID 743279, 2014; in the data active means activity change below about -50%; inconclusive means mostly about -30% to -49%
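THP-1 cells pretreated 1 hr with compounds (up to 57.5 uM final), then stimulated with LPS (250 ng/mL final) plus ATP (1.25 mM final); secreted IL-1B measured by AlphaLISA after 16 hr, decreased signal indicating inhibition.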
HT1080 IDH1KD tx: qHTS for induction of synthetic lethality in tumor cells producing 2HG: qHTS for the HT-1080-IDH1KD cell line | 2% of 360,000 active | HT-1080 IDH1 knockdown viability, ATP luminescence, 48 h | AID 686971, 2013 | Potency, µM (doses to about 46.1 µM), most hits filed as cytotoxic
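Luminescent ATP read-out (CellTiter-Glo, 10 min at room temperature) after 48 h compound exposure at 37 °C gave viability of IDH1-knockdown HT-1080 cells. Activity was normalised to DMSO and cell-free wells, then fitted as concentration-response curves.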
HT1080-NT tox: qHTS for induction of synthetic lethality in tumor cells producing 2HG: qHTS for the HT-1080-NT fibrosarcoma cell line; HT-1080-NT fibrosarcoma viability, CellTiter-Glo ATP luminescence, 48 h; Potency, µM (highest dose often 46.1 µM), most hits filed as cytotoxic; 1.6% of 360,000 active; AID 686970, 2013;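 further: NT is the 2HG producing partner of a matched IDH1 knockdown line; nearly all actives have a fitted effect of over 55% in size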
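HT-1080-NT; 750 cells/well; 5% FBS RPMI; 48 h compound, 37 degrees C; CellTiter-Glo luminescence; curve fitting and curve-class assignment.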
KB-V1 MDR tox: qHTS assay for MDR1-selective chemotherapeutics: Primary screen using the drug-selected MDR subline cells KB-V1; KB-V1 MDR cells viability, CellTiter-Glo, 72 h; Potency, µM (titrated, usually from 46.1 µM), usual class: cytotoxic; 3.4% of 400,000 active; AID 1347076, 2019; further: nearly all actives have a fitted effect of over 60% in size
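Cytotoxicity toward P-gp-expressing KB-V1 cells was determined as loss of CellTiter-Glo luminescence after 72 h at 37 degrees C. Compounds were tested in quantitative HTS format across a concentration range, with curves fitted to normalized data.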
KB-3-1 cytotox: qHTS assay for MDR1-selective chemotherapeutics: Primary screen using the parental adenocarcinoma cell KB-3-1. KB-3-1 viability, CellTiter-Glo ATP luminescence, 72 h. 1.4% of 400,000 active. Potency, µM (titrated, usually from 46.1 µM), actives largely listed as cytotoxic; further: nearly all actives have a fitted effect of over 60% in size
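Cytotoxicity in the drug-sensitive parental line KB-3-1 was scored as loss of CellTiter-Glo luminescence following 72 h incubation with compound. Values come from curve fitting of normalized concentration-response data.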
A number is an active result; . = inactive; ? = inconclusive; / = no result given; [ ] = dose if it differs, or a comment. Unless noted, the call rests on the fitted dose curve; in most records, active means well fitted curve in the direction sought with a large enough effect; inconclusive means small, poorly fitted or top-dose-only effect, or another doubt; inactive means no such curve, though single readings can be large; an effect the other way counts as inactive or inconclusive.

SMILES	IL1B secr inh	HT1080 IDH1KD tx	HT1080-NT tox	KB-V1 MDR tox	KB-3-1 cytotox
O=C(Nc1ccc(Cl)cn1)c1cccc2ccccc12	.	11.6µM	?	?	?
Cc1ccc(-c2oc3ncnc(N)c3c2-c2ccc(C)cc2)cc1	.	.	.	.	.
CC1CC(C)CN(CCCNC(=O)Cn2cccc2C(=O)c2ccccc2)C1 (stereo not given)	.	.	.	.	.
COc1ccc(CCNC(=O)C2CCCN(c3ncccn3)C2)cc1 (stereo not given)	.	.	.	?	.
CCC(C)(C)n1nnnc1C(c1cc2ccc(C)cc2[nH]c1=O)N(Cc1cccnc1)Cc1ccco1 (stereo not given)	-69	.	.	21µM	.
O[C@@H]1CN(Cc2ccc(-n3cccn3)cc2)CC[C@H]1N1CCN(c2ccccc2F)CC1	-61.9	.	?	.	?
Cc1ccc(NC(=S)NNC(=O)c2c(Cl)c(C)nn2C)cc1	.	?	?	16.4µM	.
Cc1ccc(C)c(NS(=O)(=O)c2cc3c(cc2Cl)NC(=O)CO3)c1	/	/	/	?	.
Cn1c(-c2ccc3ccccc3n2)nc2cnccc21	.	.	.	10.3µM	.
C=CCOc1ccccc1CNCCc1ccc(S(N)(=O)=O)cc1	.	.	.	.	.
c1ccc2c(c1)CCN(c1ncnc3c1[nH]c1ccccc13)C2	-84	?	?	9.2µM	.
COc1ccc(CCn2c(C)nc3ccccc3c2=O)cc1OC	.	.	.	?	.
O=C(CN1CCC(C(=O)c2ccc(Cl)cc2)CC1)NC1CCCC1	.	.	.	?	.
COc1ccc(N(C)C(=O)c2nn(-c3ccc(C)cc3)c(=O)n(C)c2=O)c(OC)c1	/	/	/	.	.
COc1ccc(CCNC(=O)c2cc3c(=O)n(C)c4cc(Cl)ccc4c3s2)cc1OC	/	/	/	.	.
O=C1Nc2ccccc2Nc2ccc([N+](=O)[O-])cc21	.	.	.	.	.
Cc1oc(-c2ccc(C(=O)Nc3ccc(F)cc3F)cc2)nc1COc1ccccc1	/	/	/	.	.
C[C@H](CO)N1C[C@H](C)[C@@H](CN(C)C(=O)Nc2ccc(C(F)(F)F)cc2)Oc2c(NC(=O)Nc3ccccc3)cccc2C1=O	-58.2	.	?	.	?
Cc1nc2cc(-c3ccccc3)sc2c(=O)n1N	.	3.7µM	3.7µM	.	3.7µM
Cc1ccc2nc(-c3ccccc3)cc(C(=O)NNC(=O)c3csc(N4CCOCC4)n3)c2c1	.	.	.	21µM	.
CCN(C(=O)c1oc2ccc(S(=O)(=O)N3CCCCCC3)cc2c1C)c1ccccc1	/	/	/	.	25.9µM
Cc1cccc(NC(=O)CSc2nc(=O)n(CCCN3CCOCC3)c3c2CCCC3)c1C	.	.	.	.	.
CCN(CC)S(=O)(=O)c1ccc2[nH]cc(C(=O)NCCC3=CCCCC3)c(=O)c2c1	?	23µM	?	.	?
O=C1CCc2cc(S(=O)(=O)NC(Cc3ccccc3)C(=O)N3CCN(c4ccccn4)CC3)ccc2N1 (stereo not given)	.	.	.	.	.
COc1ccc(C)cc1NC(=O)C1COc2ccccc2C1 (stereo not given)	/	/	/	.	.
SMILES	IL1B secr inh	HT1080 IDH1KD tx	HT1080-NT tox	KB-V1 MDR tox	KB-3-1 cytotox
COc1ccccc1-n1ccnc(SCC(=O)NCc2ccccc2)c1=O	.	.	.	.	.
Cc1ccc(S(=O)(=O)C2(C(=O)N3CCN(C4CCCCC4)CC3)CC2)cc1	.	.	.	16.4µM	.
COCc1c(C(=O)OCC(=O)N2c3ccccc3CC2C)oc2ccccc12 (stereo not given)	.	.	.	.	.
COc1ccc(Nc2nccc(-c3cccc(N)c3)n2)cc1	-87	?	?	?	?
CC(C)(C)c1cc(Cl)ccc1OCCn1ccnc1	-53	?	.	.	.
Nc1cc(N2CCOCC2)c(Cl)cc1[N+](=O)[O-]	.	16µM	?	6.5µM	.
Cc1[nH]c2c(C)cccc2c1CCNS(=O)(=O)c1cccc([N+](=O)[O-])c1	.	.	.	23µM	?
CCOC(=O)c1[nH]c(C)c(C(=O)N2CCN(c3ccccc3)CC2)c1C	.	.	.	16.4µM	.
CN(C)c1ccc(/C=C/c2cncc3ccccc23)cc1	/	/	/	.	.
COc1ccc(NS(=O)(=O)c2ccc(C(=O)N3CCCCCC3)cc2)cc1	-52	.	18µM	.	?
O=C1C(Nc2cccc(O)c2)=C(N2CCCCC2)C(=O)c2ccccc21	-84	?	?	.	?
CCOc1ccc(CCNc2ncnc3onc(C)c23)cc1OCC	/	/	/	.	2.6µM
CC1CN(CCc2ccccc2)c2nc3c(c(=O)n(C)c(=O)n3C)n2C1 (stereo not given)	.	.	.	.	.
O=C(CN1C(=O)/C(=C/c2ccc(C(F)(F)F)cc2)Sc2ccccc21)NCCCN1CCOCC1	?	?	?	.	.
C/C(=N/Nc1ccnc2cc(Cl)ccc12)c1ccc(O)cc1	-54	.	.	.	.
Cc1ccc(S(=O)(=O)CCC(=O)NCCN2C(=O)S/C(=C/c3ccc(F)cc3)C2=O)cc1	-62	.	.	.	.
O=C1C(=O)c2ccccc2C(O)=C1CC=C(Cl)Cl	.	.	.	3.7µM	15µM
Cc1ccc(S(=O)(=O)C2(C(=O)N3CCCCCC3)CC2)cc1	.	.	.	23.1µM	.
Cc1nn2c(NCc3ccccn3)cc(C(C)(C)C)nc2c1-c1ccccc1	.	.	.	.	?
Cc1ccc(S(=O)(=O)N2CCCC(C(=O)NCCC3=CCCCC3)C2)cc1 (stereo not given)	.	.	.	.	.
COc1ccccc1Nc1c2c(nc3ccc(NC(=O)c4cccc(F)c4)cc13)CCCC2	/	/	/	.	20.6µM
N#Cc1nc(N2CCCCC2)nc(N2CCOCC2)n1	-55.3	.	.	.	.
COc1ccc2c3c(c(=O)oc2c1OCC(=O)O)CCCC3	.	.	.	.	.
Cc1ccc(CN2CCSc3ccc(C(=O)NCCCN4CCN(C)CC4)cc32)cc1	.	?	25.9µM	.	?
CCCN1CCC(=NNc2ccc(S(=O)(=O)N(CC)CC)cc2[N+](=O)[O-])CC1	.	5.8µM	8.2µM	12µM	?
CCOc1ccccc1NC(=O)N1c2ccccc2Sc2ccccc21	/	/	/	.	.
O=C(CNC(=O)c1ccccc1)OCC(=O)c1cccc2ccccc12	/	/	/	.	?
